{
  "source": "the supplement of paper PMC4237247",
  "data": [
    {"tested_on": "HeLa", "assay": "percent cells in G1/S phase; higher = more G1/S content", "settings": "10 µM; 20 h; hit class: G2/M-phase inhibitor", "protocol": "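HTS of 79,827 drug-like compounds at 10 uM. HeLa cells in 384-well plates were treated for 20 h, fixed, stained with Vybrant DyeCycle Green and scanned on an Acumen eX3 cytometer to give per-well cell cycle profiles. Only G2/M hits (>=67% G2/M) are listed.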", "units": {"percent cells in G1/S phase": "%"}, "values": [
      {"molecule": "CC(=O)O[C@H]1C(=O)[C@@]2(C)[C@H]([C@H](OC(=O)c3ccccc3)[C@]3(O)C[C@H](OC(=O)[C@H](O)[C@@H](NC(=O)c4ccccc4)c4ccccc4)C(C)=C1C3(C)C)[C@]1(OC(C)=O)CO[C@@H]1C[C@@H]2O", "note": "[Paclitaxel]", "percent cells in G1/S phase": 16.5},
      {"molecule": "COc1cc(NS(=O)(=O)c2ccc(NC(C)=O)cc2)c(OC)cc1Cl", "percent cells in G1/S phase": 23.2},
      {"molecule": "O=c1[nH]c(/C=C/c2ccccc2)nc2ccccc12", "percent cells in G1/S phase": 24.1},
      {"molecule": "COC(=O)Nc1nc2cc(Sc3ccccc3)ccc2[nH]1", "note": "[Fenbendazole]", "percent cells in G1/S phase": 26.3},
      {"molecule": "O=C(CSc1nc2ccc([N+](=O)[O-])cc2s1)c1ccc(Cl)cc1", "percent cells in G1/S phase": 22.6},
      {"molecule": "CC(=O)Nc1ccc(Nc2nc(-c3c(C)nc4ccccn34)cs2)cc1", "percent cells in G1/S phase": 14.3},
      {"molecule": "O=C(O)c1ccccc1SC1CC(=O)N(c2ccc(Br)cc2)C1=O", "note": "(centres undefined)", "percent cells in G1/S phase": 17.9},
      {"molecule": "COC(=O)Nc1nc2cc(C(=O)c3ccccc3)ccc2[nH]1", "note": "[Mebendazole]", "percent cells in G1/S phase": 22.1},
      {"molecule": "COc1ccc(/C=C/c2ccc3cccc(O)c3n2)cc1C", "percent cells in G1/S phase": 22.4},
      {"molecule": "COC(=O)Nc1nc2ccc(SC(C)C)cc2[nH]1", "note": "[Methiazole]", "percent cells in G1/S phase": 19.6},
      {"molecule": "COc1cc(-c2onc3ccc(Cl)cc23)cc(OC)c1OC", "percent cells in G1/S phase": 15.6},
      {"molecule": "COc1ccccc1NC1=CC(=O)CC(c2ccccc2)C1", "note": "(centres undefined)", "percent cells in G1/S phase": 21.6},
      {"molecule": "O=c1[nH]c(/C=C/c2ccccc2F)nc2ccccc12", "percent cells in G1/S phase": 19.2},
      {"molecule": "CCN(CC)CCN1C(=O)C(=O)C(=C(O)c2ccccc2)C1c1ccccc1F", "note": "(centres undefined)", "percent cells in G1/S phase": 20.9}
    ]}
  ]
}
